# Data published in PubChem BioAssay (NCATS).
# Records with an inconclusive call do not appear. Unmarked numbers belong to inactive results. The list shows a part of the results. A call without a number means that no potency is given here. Calls of active or inactive are those of the source. Calls come from the whole dose curve; as a rule, active = well fitted curve in the direction sought with a large enough effect; inconclusive = small, poorly fitted or top-dose-only effect, or another doubt; inactive = no such curve, though single readings can be large; an effect the other way counts as inactive or inconclusive.
# Key:
# [1] = target: Rap guanine nucleotide exchange factor 3 (Homo sapiens) (UniProt O95398); assay: Confirmatory qHTS for antagonist of cAMP-regulated guanine nucleotide exchange factor 3 (EPAC1) (AID 1645880); details: EPAC1 Rap1B-BODIPY-GDP exchange, fluorescence; activity, negative = inhibition: at 115 µM (top of the series); note: nearly all actives have a fitted effect of over 55% in size; note: potency is the fitted concentration of half-maximal effect
# Rap guanine nucleotide exchange factor 3 (Homo sapiens), sequence (O95398 whole entry, looked up): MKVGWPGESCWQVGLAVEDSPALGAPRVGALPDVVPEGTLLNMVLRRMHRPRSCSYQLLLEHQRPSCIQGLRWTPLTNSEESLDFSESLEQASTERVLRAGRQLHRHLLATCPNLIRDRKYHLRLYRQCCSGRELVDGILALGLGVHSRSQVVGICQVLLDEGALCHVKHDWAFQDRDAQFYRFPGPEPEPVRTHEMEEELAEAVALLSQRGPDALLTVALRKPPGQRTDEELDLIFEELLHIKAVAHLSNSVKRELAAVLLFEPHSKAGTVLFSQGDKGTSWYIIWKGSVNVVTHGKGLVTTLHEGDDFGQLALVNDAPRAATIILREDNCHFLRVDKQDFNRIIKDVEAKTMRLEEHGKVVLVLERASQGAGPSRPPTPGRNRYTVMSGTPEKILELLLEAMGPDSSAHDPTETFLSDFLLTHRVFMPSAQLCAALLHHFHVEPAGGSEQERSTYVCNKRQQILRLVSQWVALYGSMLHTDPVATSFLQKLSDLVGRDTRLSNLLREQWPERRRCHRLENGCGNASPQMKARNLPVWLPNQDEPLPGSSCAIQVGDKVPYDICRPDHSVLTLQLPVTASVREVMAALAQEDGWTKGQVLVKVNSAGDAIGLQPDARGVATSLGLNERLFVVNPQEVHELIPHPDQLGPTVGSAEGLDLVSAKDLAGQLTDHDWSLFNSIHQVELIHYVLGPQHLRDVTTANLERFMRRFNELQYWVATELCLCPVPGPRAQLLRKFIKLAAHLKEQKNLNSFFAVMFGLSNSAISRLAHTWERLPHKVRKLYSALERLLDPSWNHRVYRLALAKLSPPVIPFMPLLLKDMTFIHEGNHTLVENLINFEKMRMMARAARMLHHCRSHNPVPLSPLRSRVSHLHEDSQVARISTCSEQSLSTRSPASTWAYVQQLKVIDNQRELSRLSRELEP
# In short: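 Nucleotide exchange uses 100 nM EPAC1, 250 nM RAP1B-BODIPY-GDP and 50 uM GDP, with compounds in a concentration-titration series. After 5 min at room temperature, fluorescence (480 nm ex/540 nm em) is read every 5 min for 30 min. Data are normalized to control ATA and DMSO.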
# [2] = target: Rap guanine nucleotide exchange factor 3 (Homo sapiens) (UniProt O95398); assay: Confirmatory qHTS for agonist of cAMP-regulated guanine nucleotide exchange factor 3 (EPAC1) (AID 1645881); note: nearly all actives have a fitted effect of over 75% in size; note: potency is the fitted concentration of half-maximal effect;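 for activation: EPAC1 catalysed release of BODIPY-GDP from Rap1B seen as fluorescence loss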
# [3] = target: Rap guanine nucleotide exchange factor 4 (Homo sapiens) (UniProt Q8WZA2); assay: Confirmatory qHTS for agonist of cAMP-regulated guanine nucleotide exchange factor 4 (EPAC2) (AID 1645884);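 note: nucleotide exchange releases bodipy-GDP from Rap1 and this lowers its fluorescence; nearly all actives have a fitted effect of over 65% in size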; note: potency is the fitted concentration of half-maximal effect
# Rap guanine nucleotide exchange factor 4 (Homo sapiens), sequence (Q8WZA2 whole entry, looked up): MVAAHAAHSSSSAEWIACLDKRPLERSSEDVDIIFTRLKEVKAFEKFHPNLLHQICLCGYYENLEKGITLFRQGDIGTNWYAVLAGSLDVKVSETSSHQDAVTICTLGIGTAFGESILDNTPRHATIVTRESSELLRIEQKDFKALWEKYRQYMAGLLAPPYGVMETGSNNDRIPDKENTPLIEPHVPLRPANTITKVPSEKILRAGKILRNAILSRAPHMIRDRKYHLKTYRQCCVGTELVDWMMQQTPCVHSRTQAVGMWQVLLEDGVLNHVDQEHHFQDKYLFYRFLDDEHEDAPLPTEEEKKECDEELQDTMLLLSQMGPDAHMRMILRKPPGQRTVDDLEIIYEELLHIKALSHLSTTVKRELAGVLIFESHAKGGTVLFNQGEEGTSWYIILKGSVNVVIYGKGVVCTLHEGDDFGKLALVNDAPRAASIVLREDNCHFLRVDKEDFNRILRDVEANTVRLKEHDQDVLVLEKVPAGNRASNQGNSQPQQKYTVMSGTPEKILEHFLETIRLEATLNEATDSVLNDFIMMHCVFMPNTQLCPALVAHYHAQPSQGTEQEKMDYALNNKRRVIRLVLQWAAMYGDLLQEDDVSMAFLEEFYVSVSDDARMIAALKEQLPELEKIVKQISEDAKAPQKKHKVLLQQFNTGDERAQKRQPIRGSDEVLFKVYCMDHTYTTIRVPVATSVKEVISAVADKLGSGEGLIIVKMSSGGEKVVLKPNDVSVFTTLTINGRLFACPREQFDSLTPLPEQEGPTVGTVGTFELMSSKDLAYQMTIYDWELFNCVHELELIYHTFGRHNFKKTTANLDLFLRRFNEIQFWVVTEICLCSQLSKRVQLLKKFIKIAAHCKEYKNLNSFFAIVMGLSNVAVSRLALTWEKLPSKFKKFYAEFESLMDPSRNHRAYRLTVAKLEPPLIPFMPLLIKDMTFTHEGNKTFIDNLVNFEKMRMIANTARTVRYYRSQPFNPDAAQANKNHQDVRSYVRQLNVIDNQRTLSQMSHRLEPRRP
# [4] = target: Rap guanine nucleotide exchange factor 4 (Homo sapiens) (UniProt Q8WZA2); assay: Confirmatory qHTS for antagonist of cAMP-regulated guanine nucleotide exchange factor 4 (EPAC2) (AID 1645885); note: nearly all actives have a fitted effect of over 25% in size; note: potency is the fitted concentration of half-maximal effect
# [5] = target: Rap guanine nucleotide exchange factor 3 (Homo sapiens) (UniProt O95398); assay: Counterscreen qHTS for agonist of cAMP-regulated guanine nucleotide exchange factor 3 (EPAC1) (AID 1645889); note: nearly all actives have a fitted effect of over 40% in size; note: potency is the fitted concentration of half-maximal effect
# In short: (§1)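 Rap1B–BODIPY-GDP (250 nM) with 50 uM GDP; compounds pin-transferred to 9.74 nM–152 uM final (activator) or from 7.32 nM upwards (inhibitor). Fluorescence Ex/Em 480/540 nm read at 5 and 30 min, then after adding cAMP or buffer, at room temperature.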
# [6] = target: Phosphoglycerate kinase, glycosomal (Trypanosoma brucei brucei) (UniProt P07378); assay: qHTS for inhibitors of Phosphogylcerate Kinase: Hit Validation Screen (AID 686980); details: TbPGK coupled GAPDH assay, Kinase-Glo luminescence; note: potency is the fitted concentration of half-maximal effect; nearly all actives have a fitted effect of over 65% in size
# Phosphoglycerate kinase, glycosomal (Trypanosoma brucei brucei), sequence (P07378 whole entry, looked up): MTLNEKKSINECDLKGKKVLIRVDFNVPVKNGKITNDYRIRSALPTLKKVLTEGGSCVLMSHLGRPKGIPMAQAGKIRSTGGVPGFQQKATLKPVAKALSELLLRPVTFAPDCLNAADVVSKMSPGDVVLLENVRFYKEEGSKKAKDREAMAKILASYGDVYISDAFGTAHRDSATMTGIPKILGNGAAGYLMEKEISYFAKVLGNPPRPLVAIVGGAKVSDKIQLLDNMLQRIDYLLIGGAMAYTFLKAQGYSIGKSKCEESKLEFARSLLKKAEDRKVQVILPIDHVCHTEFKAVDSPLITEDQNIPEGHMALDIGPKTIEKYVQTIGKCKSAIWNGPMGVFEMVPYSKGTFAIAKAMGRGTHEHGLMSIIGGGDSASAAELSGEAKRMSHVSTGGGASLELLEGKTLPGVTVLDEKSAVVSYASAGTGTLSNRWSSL
# In short: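 Luminescent ATP detection (Kinase-Glo Plus) follows a 60-minute room-temperature incubation, with wells lacking PGK as controls. Buffer: 100 mM TEA (pH 7.6), 5 mM MgCl2, 0.01% Tween-20. Coupling enzyme GAPDH (100 nM final) supplies unstable 1,3-BPG in-well.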
# [7] = target: DNA polymerase iota (Homo sapiens) (UniProt Q9UNA4); assay: qHTS for Inhibitors of Polymerase Iota: Confirmatory Assay for Cherry-picked Compounds (AID 720496); details: Pol iota primer extension, TAMRA/BHQ fluorescence; note: potency is the fitted concentration of half-maximal effect
# DNA polymerase iota (Homo sapiens), sequence (Q9UNA4 whole entry, looked up): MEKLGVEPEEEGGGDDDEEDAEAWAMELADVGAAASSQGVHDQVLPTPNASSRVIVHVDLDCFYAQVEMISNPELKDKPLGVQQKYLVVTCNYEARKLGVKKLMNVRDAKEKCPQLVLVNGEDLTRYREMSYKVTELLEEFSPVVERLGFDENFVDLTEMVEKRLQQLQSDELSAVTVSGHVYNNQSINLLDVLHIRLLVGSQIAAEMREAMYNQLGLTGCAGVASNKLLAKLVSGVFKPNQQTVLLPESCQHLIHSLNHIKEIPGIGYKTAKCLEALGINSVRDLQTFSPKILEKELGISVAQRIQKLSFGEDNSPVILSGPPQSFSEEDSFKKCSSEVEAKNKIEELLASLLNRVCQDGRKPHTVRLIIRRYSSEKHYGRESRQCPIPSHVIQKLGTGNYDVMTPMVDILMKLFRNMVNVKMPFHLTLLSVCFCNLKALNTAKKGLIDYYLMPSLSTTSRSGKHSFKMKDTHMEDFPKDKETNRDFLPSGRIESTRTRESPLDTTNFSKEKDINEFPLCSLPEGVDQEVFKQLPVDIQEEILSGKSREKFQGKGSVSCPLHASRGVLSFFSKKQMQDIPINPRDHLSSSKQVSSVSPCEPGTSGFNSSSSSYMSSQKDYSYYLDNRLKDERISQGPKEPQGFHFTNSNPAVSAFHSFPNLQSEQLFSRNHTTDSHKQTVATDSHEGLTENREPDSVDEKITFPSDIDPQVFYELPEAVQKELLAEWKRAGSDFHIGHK
# In short: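 Buffer-only wells, without enzyme, serve as negative control. Test wells hold 10 nM Pol iota preincubated 15 min with compound before 50 nM final fluorogenic DNA substrate is added; signal is read at 0 and 10 min.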
# [8] = target: Flap endonuclease 1 (Homo sapiens) (UniProt P39748); assay: qHTS Assay for the Inhibitors of FEN1: Confirmatory Assay for Cherry-picked Compounds (AID 720498); details: FEN1 flap cleavage, TAMRA/BHQ2 fluorogenic DNA substrate; note: potency is the fitted concentration of half-maximal effect; nearly all actives have a fitted effect of over 60% in size
# Flap endonuclease 1 (Homo sapiens), sequence (P39748 whole entry, looked up): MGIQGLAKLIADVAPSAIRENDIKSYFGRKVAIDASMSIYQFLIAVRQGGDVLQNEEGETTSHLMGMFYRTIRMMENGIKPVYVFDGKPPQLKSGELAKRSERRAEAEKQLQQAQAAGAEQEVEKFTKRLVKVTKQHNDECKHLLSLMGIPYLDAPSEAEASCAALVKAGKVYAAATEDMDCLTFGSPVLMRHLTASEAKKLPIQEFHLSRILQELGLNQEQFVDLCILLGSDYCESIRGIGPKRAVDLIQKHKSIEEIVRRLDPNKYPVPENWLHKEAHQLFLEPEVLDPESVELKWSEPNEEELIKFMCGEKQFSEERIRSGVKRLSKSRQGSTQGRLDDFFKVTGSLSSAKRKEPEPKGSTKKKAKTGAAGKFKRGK
# In short: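 FEN1 at 10 nM was preincubated with compound for 15 min at room temperature, then 50 nM (final) double-flap DNA substrate was added. TAMRA fluorescence released from the BHQ-2-quenched flap was read at 0 and 15 min (ex 525/em 598 nm).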
# [9] = target: Rap guanine nucleotide exchange factor 3 (Homo sapiens) (UniProt O95398); assay: Counterscreen qHTS for antagonist of cAMP-regulated guanine nucleotide exchange factor 3 (EPAC1) (AID 1645888);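 note: fluorescence loss as bound BODIPY-GDP is released from Rap1B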
# In short: as §1
# [10] = target: Tumor susceptibility gene 101 protein (Homo sapiens) (UniProt Q99816); assay: qHTS Assay for Iinhibitors of HIV-1 Budding by Blocking the Interaction of PTAP/TSG101: Hit Validation (AID 651600); note: nearly all actives have a fitted effect of over 70% in size; note: potency is the fitted concentration of half-maximal effect
# Tumor susceptibility gene 101 protein (Homo sapiens), sequence (Q99816 whole entry, looked up, the tested form may be a part): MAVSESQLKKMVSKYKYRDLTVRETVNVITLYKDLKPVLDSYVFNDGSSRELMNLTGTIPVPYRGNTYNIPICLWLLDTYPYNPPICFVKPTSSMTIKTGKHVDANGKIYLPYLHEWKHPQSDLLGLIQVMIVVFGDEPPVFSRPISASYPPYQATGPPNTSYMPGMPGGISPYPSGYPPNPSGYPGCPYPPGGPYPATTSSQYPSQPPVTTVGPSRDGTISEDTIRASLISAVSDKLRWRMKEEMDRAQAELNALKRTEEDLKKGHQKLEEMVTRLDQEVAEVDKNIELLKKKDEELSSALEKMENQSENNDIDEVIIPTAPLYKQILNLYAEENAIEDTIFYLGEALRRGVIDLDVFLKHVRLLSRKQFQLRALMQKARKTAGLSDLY
# In short: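 Fluorescence polarization binding assay: Tsg101 binding domain (10 uM final) pre-dispensed with compounds, then FITC-labeled PTAP-motif peptide (50 nM final) added; 20 min at r.t. in HEPES pH 7.5 buffer with NaCl, Tween 20, EDTA, TCEP.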
compound,measurement,setting,value
CCN1CCc2c(sc(NC(=O)c3ccc(S(=O)(=O)N4CCCCCC4)cc3)c2C(=O)NC)C1,Potency,[1],inactive
same,Potency,[2],inactive
same,Potency,[3],inactive
same,Potency,[4],inactive
same,Potency,[5],inactive
CC(=O)Nc1cccc(/C(C)=N/Nc2ccc(S(=O)(=O)Nc3ccccc3C(=O)O)cc2[N+](=O)[O-])c1,Potency,[1],21.3 µM (active)
same,Potency,[2],inactive
same,Potency,[3],inactive
same,Potency,[4],inactive
same,Potency,[5],inactive
COc1cc(CN2CCN(C(=O)CC(C)C)CC2)c([N+](=O)[O-])cc1OC,Potency,[1],inactive
same,Potency,[2],inactive
same,activation,[3],"2.13% [at 17.1 µM, percent relative to cAMP agonist control]"
same,Potency,[4],inactive
same,activation,[5],8.51% [at 30.8 µM]
Cc1ccc([N+](=O)[O-])cc1S(=O)(=O)N1CCC(C)CC1,Potency,[1],inactive
same,Potency,[2],inactive
same,Potency,[3],inactive
same,Potency,[4],inactive
same,Potency,[5],inactive
C=CCn1cc(C(=O)NCCCOC)c(=O)c2cc(S(=O)(=O)N(CC)CC)ccc21,Potency,[1],inactive
same,Potency,[2],inactive
same,Potency,[3],inactive
same,Potency,[4],inactive
same,Potency,[5],inactive
O=C(CSc1nnnn1-c1ccccc1)Nc1ccc(Cl)cn1,Potency,[1],inactive
same,Potency,[2],inactive
same,Potency,[3],inactive
same,Potency,[4],inactive
same,Potency,[5],inactive
COc1ccc(/C=N/N=C2/C(=O)Nc3ccccc32)cc1O,Potency,[1],inactive
same,Potency,[2],inactive
same,activation,[3],"6.47% [at 17.1 µM, percent relative to cAMP agonist control]"
same,Potency,[4],inactive
same,activation,[5],36.3% [at 30.8 µM]
CCOc1ccc(NC(=O)c2ccc(NC(=O)COC(=O)c3ccc(NC(=O)CC#N)cc3)cc2)cc1,Potency,[6],8.19 µM (active)
same,Potency,[7],4.74 µM (active)
same,Potency,[8],67.5 µM (active)
same,Potency,[1],inactive
same,Potency,[2],inactive
same,Potency,[3],inactive
same,Potency,[4],inactive
same,Potency,[9],inactive
CCOc1ccc(CNC(=O)c2ccccc2NC(=O)c2nsc3ccccc23)cc1,Potency,[1],inactive
same,Potency,[2],inactive
same,Potency,[3],inactive
same,outcome,[4],inactive [at 12.7 µM]
same,Potency,[5],inactive
CC(C)(C)OC(=O)N1CCN(C(=O)c2[nH]c(C(F)(F)F)nc2-c2ccccc2)CC1,Potency,[1],inactive
same,Potency,[2],inactive
same,Potency,[3],inactive
same,Potency,[4],inactive
same,Potency,[5],inactive
COC(=O)Cc1c(C)c2ccc(OC(=O)c3ccco3)cc2oc1=O,Potency,[1],inactive
same,Potency,[2],inactive
same,activation,[3],"7.89% [at 17.1 µM, percent relative to cAMP agonist control]"
same,Potency,[4],inactive
same,activation,[5],4.06% [at 30.8 µM]
Cc1cc(Nc2ncc(Cl)cc2Cl)n(-c2ccccc2C)n1,Potency,[1],inactive
same,Potency,[2],inactive
same,Potency,[3],inactive
same,Potency,[4],16.9 µM (active)
same,Potency,[5],inactive
N#C/C(=C\c1ccccn1)c1nc2ccccc2s1,Potency,[10],inactive
same,Potency,[1],19 µM (active)
same,Potency,[2],inactive
same,Potency,[3],inactive
same,Potency,[4],inactive
same,Potency,[9],inactive
CCCN(CCC)c1nc(-c2ccccn2)nc2ccccc12,Potency,[1],inactive
same,Potency,[2],inactive
same,activation,[3],"-0.687% [at 17.1 µM, percent relative to cAMP agonist control]"
same,Potency,[4],inactive
same,activation,[5],0.395% [at 30.8 µM]
O=S(=O)(Nc1nc2ccccc2nc1Nc1cccc(S(=O)(=O)N2CCCCC2)c1)c1ccccc1,Potency,[1],56.2 µM (active)
same,Potency,[2],inactive
same,activation,[3],"6.04% [at 17.1 µM, percent relative to cAMP agonist control]"
same,Potency,[4],inactive
same,activation,[5],25.8% [at 30.8 µM]
Cc1ccc(C(=O)NN2C(=O)/C(=C/c3cn(C)c4ccccc34)SC2=S)cc1,Potency,[10],14.6 µM (active)
same,Potency,[1],inactive
same,Potency,[2],inactive
same,Potency,[3],inactive
same,Potency,[4],inactive
same,Potency,[9],inactive
C=CCn1c(SCC(=O)NC(N)=O)nnc1-c1cc2c(s1)CCC(CC)C2 (stereo unspecified),Potency,[1],inactive
same,Potency,[2],inactive
same,Potency,[3],inactive
same,Potency,[4],inactive
same,Potency,[5],inactive
CCn1c(O)c(/C=N/N=C/c2ccc(OC)cc2)c2cc(C3=NNC(=O)CC3)ccc21,Potency,[1],inactive
same,Potency,[2],89.1 µM (active)
same,Potency,[3],100 µM (active)
same,Potency,[4],inactive
same,Potency,[5],inactive
COc1cccc(CC(=NO)c2cccc(OC)c2)c1,Potency,[1],inactive
same,Potency,[2],inactive
same,activation,[3],"4.78% [at 17.1 µM, percent relative to cAMP agonist control]"
same,Potency,[4],inactive
same,activation,[5],2.23% [at 30.8 µM]
COc1ccc(C2CCc3cc4c(cc3C2=NO)OCO4)cc1OC (stereo unspecified),Potency,[1],inactive
same,Potency,[2],inactive
same,activation,[3],"6.77% [at 17.1 µM, percent relative to cAMP agonist control]"
same,Potency,[4],inactive
same,activation,[5],14.5% [at 30.8 µM]
CN1CCN(C2=CC3=CC(=C(C#N)C#N)CCC3CC2)CC1 (stereo unspecified),Potency,[1],inactive
same,Potency,[2],44.7 µM (active)
same,Potency,[3],56.2 µM (active)
same,Potency,[4],6.75 µM (active)
same,Potency,[5],14.1 µM (active)
COc1cc(C(=O)NCC(=O)N/N=C(\C)Cc2ccccc2)cc(OC)c1OC,Potency,[1],inactive
same,Potency,[2],inactive
same,Potency,[3],inactive
same,Potency,[4],inactive
same,Potency,[5],inactive
Cc1ccc(C)c2nc3sc(C(=O)N4CCCc5ccccc54)c(N)c3cc12,Potency,[10],20.6 µM (active)
same,Potency,[1],inactive
same,Potency,[2],inactive
same,Potency,[3],inactive
same,Potency,[4],inactive
same,Potency,[9],inactive
